# Compound activity: PubChem BioAssay, National Center for Advancing Translational Sciences (NCATS)
# Hits are enriched below; roughly 7.6% of the tested compounds scored in any of these assays.
# p53 reactivator – re-activators of mutant p53; Potency, µM (titrated, usually from 92.2 µM), without a hit: at the highest dose activity change, positive = activation, most hits filed as activators; hit rate 0.063% among 320,000; AID 504706; H1299 p53-A138V BP100-luciferase reporter, luminescence, 24 h; note: potency is the fitted concentration of half-maximal effect; % of control where 0% means no effect; nearly all actives have a fitted effect of over 45% in size
#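 p53-null H1299 cells stably carrying temperature-sensitive p53-A138V and a BP100-luciferase reporter were pinned with compounds (4-point, 1:5 series) and held 24 hrs at 37 deg C. Luminescence was read 10 min after detection reagent.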
# BRCA1 expr up – BRCA1 expression activation; MCF7-BRCA1-FFLuc reporter, luminescence, 48 h; response scale: scaled: vehicle 0%, 10 µM genistein 100%; Potency, µM (highest dose often 46.1 µM), for the others: at the highest dose activation, actives largely listed as activators; hit rate 1.1% among 380,000; AID 624202; note: potency is the fitted concentration of half-maximal effect; nearly all actives have a fitted effect of over 80% in size
#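 MCF7-BRCA1-FFLuc cells, 2000/well in phenol-red-free MEM, attached 2 h then treated 48 h at 37 C. Luciferase luminescence read 15 min after reagent; normalized to genistein maximum activation (10microM) and DMSO, concentration-response fitted.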
# Giardia kill – Giardia lamblia killing; Giardia lamblia trophozoite viability; activity change, % at 7.66 µM, hits read low; hit rate 0.15% among 340,000; in the data active = activity change below about -80%; inconclusive = between about -30% and that limit;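 note: parasites exposed to compound for two days anaerobically before the ATP read; % is set by controls: 0 for no effect and ±100 for the full control effect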
#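 Compounds were tested on trophozoites seeded at 100 cells/well and held 48 hrs at 37 deg C anaerobically. An ATP-based luminescent kit measured the remaining live cells.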
# ELG1 repair inh – inhibitors of ELG1-dependent DNA repair in HEK293T cells; HEK293T ELG1-luciferase reporter, luminescence, 16 h; DNA damage induced by 5-fluorouridine; Potency, µM (series often up to 46.1 µM), for inactives: at the top dose activity change, negative = inhibition, hits mostly inhibitors; hit rate 2.3% among 330,000; AID 504467; note: potency is the fitted concentration of half-maximal effect; % is set by controls: 0 for no effect and ±100 for the full control effect; nearly all actives have a fitted effect of over 55% in size
#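 In this reporter screen, reduction of luminescence relative to DMSO vehicle indicated activity. Compounds and 5-fluorouridine were added together to 2,000 cells per well, incubated for 16 hr at 37 °C, then developed with ONE-Glo.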
# RORgamma inh – ROR gamma (mouse) transcription inhibition; AID 2551; hit rate 5.4% among 310,000; Drosophila S2 Gal4-RORgamma UAS-luciferase reporter, 20 h; P51450; Potency, µM (series often up to 53.6 µM), inactives show at the top dose activity change, negative = inhibition, hits mostly inhibitors; note: potency is the fitted concentration of half-maximal effect; % is set by controls: 0 for no effect and ±100 for the full control effect; nearly all actives have a fitted effect of over 60% in size
# Target sequence (P51450 whole entry, looked up, the tested form may be a part): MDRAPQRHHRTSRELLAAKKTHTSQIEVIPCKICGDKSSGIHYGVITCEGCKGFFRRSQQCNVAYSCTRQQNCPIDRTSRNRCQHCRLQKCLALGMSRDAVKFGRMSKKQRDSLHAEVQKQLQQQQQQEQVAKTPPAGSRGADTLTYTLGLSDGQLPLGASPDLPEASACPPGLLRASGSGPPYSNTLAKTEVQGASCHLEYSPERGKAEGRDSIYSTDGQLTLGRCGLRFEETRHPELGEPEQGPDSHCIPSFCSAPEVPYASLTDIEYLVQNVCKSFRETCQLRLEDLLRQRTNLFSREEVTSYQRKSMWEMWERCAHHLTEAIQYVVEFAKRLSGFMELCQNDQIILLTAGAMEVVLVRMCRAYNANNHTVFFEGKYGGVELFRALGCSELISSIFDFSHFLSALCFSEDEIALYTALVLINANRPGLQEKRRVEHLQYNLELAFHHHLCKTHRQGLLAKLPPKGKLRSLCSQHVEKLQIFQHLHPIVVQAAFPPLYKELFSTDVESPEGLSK
#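 In this cell-based reporter format, copper sulfate (700 uM final) drives Gal4–ROR gamma fusion expression from a metallothionein promoter in Drosophila Schneider cells; compounds preincubated 1 hr, reporter read after 20 hr at ambient temperature.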
# VP16 counter – counter-screen for ROR gamma inhibitors: Gal4-VP16 reporter. Drosophila S2 Gal4-VP16 UAS-luciferase, luminescence, 20 h. Potency, µM (top dose mostly 53.6 µM), for inactives: top-dose activity, negative = inhibition, usual class: inhibitors. hit rate 3.5% among 310,000. AID 2546;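 note: Gal4-VP16 expression switched on by copper sulfate through the metallothionein promoter; potency is the fitted concentration of half-maximal effect; % is set by controls: 0 for no effect and ±100 for the full control effect; nearly all actives have a fitted effect of over 50% in size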
# ELG1 FLuc counter – luciferase inhibition in cell-free luciferin readout for ELG1 hits. cell-free firefly luciferase luminescence counter-screen, ViewLux. shares compounds with ELG1 repair inh. AID 624247. Potency, µM (doses to about 46.1 µM), without a hit: at the highest dose activity change, negative = inhibition, most hits filed as inhibitors. hit rate 3% among 350; note: potency is the fitted concentration of half-maximal effect; % is set by controls: 0 for no effect and ±100 for the full control effect
# ELG1 Luc conf – human ELG1 repair inhibition, luciferase-tagged ELG1 confirmation; HEK293T ELG1-luciferase levels, luminescence; cells co-treated with 5-fluorouridine; hit rate 68% among 670; shares compounds with ELG1 repair inh; AID 624248; Potency, µM (top dose mostly 46.1 µM), inactives show at the highest dose activity change, negative = inhibition, actives largely listed as inhibitors; note: potency is the fitted concentration of half-maximal effect; % is set by controls: 0 for no effect and ±100 for the full control effect; nearly all actives have a fitted effect of over 55% in size
# ELG1 MMS Luc – confirmation of human ELG1 repair inhibitors, MMS stimulated. HEK293T luciferase-tagged ELG1 level, MMS stimulated. Potency, µM (top dose mostly 46.1 µM), without a hit: top-dose activity change, negative = inhibition, actives largely listed as inhibitors. hit rate 53% among 670. shares compounds with ELG1 repair inh. AID 624249; note: potency is the fitted concentration of half-maximal effect; % is set by controls: 0 for no effect and ±100 for the full control effect; nearly all actives have a fitted effect of over 60% in size
# ELG1 5-FU – confirmation of ELG1 repair inhibitors: viability with 5FU; shares compounds with ELG1 repair inh; cell viability with 5-FU, ELG1-dependent repair; Potency, µM (highest dose often 46.1 µM), without a hit: at the highest dose activity change, negative = viability loss, hits mostly cytotoxic; 670 tested, under 10 active; AID 624250;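 note: ELG1-luc HEK293T cells cotreated with 5-fluorouridine at 10 µM final; potency is the fitted concentration of half-maximal effect; viability measured 16 h after compound addition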
# ELG1 MMS cell – confirmation of ELG1 repair inhibitors: viability with MMS; shares compounds with ELG1 repair inh; hit rate 33% among 670; Potency, µM (series often up to 46.1 µM), without a hit: at the highest dose activity change, negative = viability loss, actives largely listed as cytotoxic; Cell viability with MMS, ELG1-dependent DNA repair;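 note: ELG1-luc HEK293T cells co-treated with 10 µM MMS; potency is the fitted concentration of half-maximal effect; viability read 16 h after compound addition; % is set by controls: 0 for no effect and ±100 for the full control effect; nearly all actives have a fitted effect of over 60% in size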
# Cell viab unstim – counter-screen for ELG1 repair inhibitors: unstimulated cell viability. cell viability counter-screen, unstimulated, luminescence. shares compounds with ELG1 repair inh. Potency, µM (highest dose often 45.9 µM), without a hit: at the top dose activity change, negative = loss of viability, most hits filed as cytotoxic. AID 624252. hit rate 8% among 900;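 note: potency is the fitted concentration of half-maximal effect; compound exposure lasted 16 hours before reading; % is set by controls: 0 for no effect and ±100 for the full control effect; nearly all actives have a fitted effect of over 55% in size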
# FLuc biochem – inhibits purified firefly luciferase, counter-screen for ELG1 hits | shares compounds with ELG1 repair inh | purified firefly luciferase, luminescence counter-screen | Potency, µM (titrated, usually from 57.5 µM), inactives show at the highest dose activity, negative = inhibition, hits mostly inhibitors | hit rate 10% among 350 | AID 624253; note: potency is the fitted concentration of half-maximal effect; % is set by controls: 0 for no effect and ±100 for the full control effect
# The depositor's hits bear a star; ? = inconclusive; · = no result shown; [ ] = remark or other dose. Unless noted, calls come from the whole dose curve; as a rule, active = well fitted curve in the direction sought with a large enough effect; inconclusive = small, poorly fitted or top-dose-only effect, or another doubt; inactive = no such curve, though single readings can be large; an effect the other way counts as inactive or inconclusive.
SMILES,p53 reactivator,BRCA1 expr up,Giardia kill,ELG1 repair inh,RORgamma inh,VP16 counter,ELG1 Luc conf,ELG1 MMS Luc,ELG1 5-FU,ELG1 MMS cell,Cell viab unstim,others
Nc1ccc2cccnc2c1,·,?,·,·,·,·,·,·,·,·,-9%,
Cc1ccc(N2CN=c3s/c(=C\c4cccnc4)c(=O)n3C2)cc1,21%,90%,17,2.3µM*,-29%,-8%,?,?,1%,1%,?,ELG1 FLuc counter=-13%;FLuc biochem=-19%
Cc1ccc(Cl)c(OCC(=O)OCC(=O)c2ccc[nH]2)c1,5%,3%,7,3%,·,·,·,·,·,·,·,
COc1ccccc1/C=N/NC(=O)c1c(-c2ccccc2)noc1C,4%,-14%,3,2%,0%,3%,·,·,·,·,·,
COc1ccc(-n2c(Cc3ccccc3)nnc2SCc2ccc([N+](=O)[O-])cc2)cc1,1%,-32%,-29,-23%,43%,-8%,·,·,·,·,·,
CC(C)NS(=O)(=O)c1ccc(NC(=S)NC(=O)c2cccc([N+](=O)[O-])c2)cc1,-4%,-9%,-4,0%,-6%,-17%,·,·,·,·,·,
O=C(Nc1cnn(Cc2ccc(F)cc2)c1)c1cnn2c(C(F)F)cc(-c3ccccc3)nc12,-2%,-52%,5,2.3µM*,-15%,2%,5µM*,13µM*,?,?,?,ELG1 FLuc counter=?;FLuc biochem=-11%
COc1ccc(C(=O)N2CCC2(C)C(=O)NC(C)C)c(OC)c1 (stereo not drawn),·,13%,·,·,·,·,·,·,·,·,·,
Cc1nc2c(-c3ccccc3)c(C)nn2c(N)c1-c1ccccc1,?,?,-19,?,?,?,·,·,·,·,·,
c1ccc(Cn2nnnc2C(c2cccnc2)N2CCN(C3CCCCC3)CC2)cc1 (stereo not drawn),-4%,-2%,-7,3.3µM*,-2%,-4%,?,?,2%,-2%,-13%,
Cc1ccc(S(=O)(=O)NCc2ccncc2)c(C)c1C,-2%,-28%,2,0%,?,0%,10%,1µM*,-10%,1.1µM*,?,ELG1 FLuc counter=-8%;FLuc biochem=-4%
COc1cccc(/C=N/NC(=O)C[n+]2ccccc2)c1O,?,-14%,27,?,-33%,7%,·,·,·,·,·,
